High-throughput results as filed in PubChem.
Pf growth 96h = inhibits malaria parasite growth, 96 h | P. falciparum luciferase reporter growth, 96 h | Potency, µM (highest dose often 28.7 µM), for inactives: at the highest dose activity change, negative = inhibition, most hits filed as inhibitors | hit rate 6.9% among 320,000 | AID 504834; also: potency is read from the fitted curve at half-maximal effect; % is scaled to controls: 0 for no effect and ±100 for the full control effect
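Readout is luminescence from an integrated firefly luciferase in P. falciparum. Red cells, 2% hematocrit and 0.05% parasitemia final, were cultured with compound through two parasite generations (96 hours) at 37 C, 5% CO2.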
Pf growth 48h = inhibits P. falciparum growth in the first generation, 48 h; hit rate 5.9% among 310,000; AID 504832; P. falciparum luciferase growth in erythrocytes, 48 h; Potency, µM (top dose mostly 28.7 µM), for inactives: top-dose activity change, negative = inhibition, usual class: inhibitors; also: potency is read from the fitted curve at half-maximal effect; % is scaled to controls: 0 for no effect and ±100 for the full control effect
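Growth was read as firefly luciferase luminescence after a 48 h, 37 C, 5% CO2 exposure of compounds to reporter-bearing P. falciparum cultures (0.1% parasitemia, 2% hematocrit final) in Albumax-supplemented RPMI 1640.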
CHX counter = counter-screen hit for Shiga toxin inhibitors, cycloheximide; max response, %; cell reporter, cycloheximide protein synthesis inhibition counterscreen; hit rate 12% among 300,000; AID 2314; in the data active = max response mostly above about 13%, no sharp cut-off; inactive = mostly below about 14%; also: read at 38.3 µM for the half of the compounds with a filed dose; 0% is about no effect
Shiga toxin inh = blocks Shiga toxin action in Vero cells | Vero cells, Shiga toxin protein synthesis inhibition reporter | inhibition, % at 38.7 µM | hit rate 9.2% among 290,000; in the data active = inhibition mostly above about 28%, no sharp cut-off; inactive = mostly below about 43%; also: 0% is about no effect
LmPK inh = inhibitors of Leishmania mexicana pyruvate kinase; AID 1721; Potency, µM (doses to about 57.5 µM), for inactives: at the top dose activity change, negative = inhibition, most hits filed as inhibitors; purified LmPK, Kinase-Glo ATP luminescence, 1 h; hit rate 0.37% among 290,000; also: potency is read from the fitted curve at half-maximal effect; % is scaled to controls: 0 for no effect and ±100 for the full control effect
Target sequence (Q27686 whole entry, looked up): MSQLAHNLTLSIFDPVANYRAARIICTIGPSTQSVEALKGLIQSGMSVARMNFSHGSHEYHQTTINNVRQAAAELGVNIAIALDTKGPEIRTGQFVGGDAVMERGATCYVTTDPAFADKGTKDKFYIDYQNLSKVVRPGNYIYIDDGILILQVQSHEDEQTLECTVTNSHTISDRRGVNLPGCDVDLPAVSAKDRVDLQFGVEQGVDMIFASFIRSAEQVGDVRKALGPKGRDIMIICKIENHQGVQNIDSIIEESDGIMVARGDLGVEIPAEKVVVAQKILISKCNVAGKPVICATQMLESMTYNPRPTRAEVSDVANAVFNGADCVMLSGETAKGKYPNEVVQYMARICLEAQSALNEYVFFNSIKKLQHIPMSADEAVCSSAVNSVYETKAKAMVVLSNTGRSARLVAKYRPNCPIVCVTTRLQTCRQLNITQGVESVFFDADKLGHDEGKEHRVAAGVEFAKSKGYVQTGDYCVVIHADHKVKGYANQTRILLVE
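Pyruvate kinase activity monitored as ATP production (luciferase luminescence). Conditions: 0.1 nM enzyme, 0.5 mM PEP, 0.1 mM ADP, 1 h, RT; normalized against uninhibited and no-enzyme wells.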
An asterisk follows results filed as active; ? = inconclusive; . = no result shown. Shown are actives, neighbours in structure and some others; about 22% of the full set was active somewhere. Unless noted, calls follow the shape of the dose curve; as a rule, active = well fitted inhibition curve with a large enough effect; inconclusive = small, poorly fitted or top-dose-only effect, or another doubt; inactive = no such curve, though single readings can be large or run the other way.

SMILES	Pf growth 96h	Pf growth 48h	CHX counter	Shiga toxin inh	LmPK inh
CCOC(=O)CSc1nc2c(c(=O)n1-c1ccc(OCC)cc1)SCC2	.	-16%	-2	-10	4%
COc1cc(C(C(=O)NCc2ccccc2)N(C(=O)c2snc(C(N)=O)c2N)C2CCCC2)cc(OC)c1OC (centres undefined)	4.7µM*	13µM*	-6	-3	2%
COC(=O)c1ccc(COc2ccccc2/C=C(\C#N)C(=O)NC(C)C)cc1	62%	36%	3	9	2%
CCC(=Cc1ccc(CC)cn1)CC	?	?	-5	-10	-3%
COc1cc(OC)nc(Oc2cc(C=O)ccc2OC)n1	-21%	-5%	-1	19	-3%
Cc1ccc(N(CC(=O)NCc2ccccn2)S(=O)(=O)c2ccccc2)cc1C	14%	-12%	-4	-9	0%
COc1ccccc1C(O)Cc1nc2ccccc2n1C (centres undefined)	-25%	.	63*	108*	-4%
N#C/C(C(N)=O)=C1/CCc2ccccc2N1	-14%	.	17	1	2%
O=C(COC(=O)CCc1ccccc1)NC1CCS(=O)(=O)C1 (centres undefined)	1%	0%	.	.	.
CCN(CC)c1ccc(C(=O)n2cnc3ccccc32)cc1	-19%	48%	25*	68	1%
Cc1cc(=O)[nH]c2cc(Cl)ccc12	?	19%	-3	-8	-14%
COc1ccc([C@H]2CC(=O)C=C(c3cccc(Cl)c3O)C2)cc1OC	9.3µM*	?	.	.	.
O=C1CCC(C(=O)OCc2nnc(-c3ccc(Cl)cc3)o2)=NN1	9%	41%	.	.	.
COc1cc(C(C)=O)ccc1Oc1cc(NN2CCCCC2)c([N+](=O)[O-])cc1[N+](=O)[O-]	-20%	?	2	-3	-3%
Brc1ccc(Cn2c(-c3cncs3)nc3ccccc32)cc1	-95%	?	33*	94*	0%
COc1ccc(C2(c3ccc(OC)cc3)NC(=O)N(CC(=O)Nc3ccccc3C(F)(F)F)C2=O)cc1	12µM*	?	2	-23	-10%
COc1ccc(CN(CC(=O)NCC2CCCO2)C(=O)CCC(=O)Nc2nccs2)cc1 (centres undefined)	19%	0%	0	-7	5%
Cn1c(NCc2ccc(Cl)cc2)nc2ccccc21	1%	266%	38*	56*	-13%
O=C(NNC(=S)NC1CCCCC1)c1ccc(Cl)s1	2%	65%	21*	39	5%
COc1ccc(NC(=O)c2ccc3c(c2)NC(=O)CO3)cc1OC	?	27%	7	18	5%
Cc1cccc(-c2nc(CS(=O)CC(=O)N3CC(C)CC(C)C3)c(C)o2)c1 (centres undefined)	-5%	19%	-3	2	-5%
O=C(NCc1ccco1)C1CCCN1C(=O)Nc1ccc(Br)cc1 (centres undefined)	-29%	-2%	-4	-6	-1%
Cc1onc(-c2ccccc2)c1C(=O)NCCCc1ccccc1	-1%	11%	.	.	.
CCC(CC)C(=O)c1c[nH]c(C(=O)N2CCN(c3ccccc3F)CC2)c1	?	?	-2	-9	-7%
COc1ccc(-c2cn(Cc3ccc(C)cc3)nn2)cc1	0%	91%	55*	79*	-1%
SMILES	Pf growth 96h	Pf growth 48h	CHX counter	Shiga toxin inh	LmPK inh
CN(C)CC1CCCCC1OC(=O)c1ccc(S(=O)(=O)N(C)c2ccccc2)cc1 (centres undefined)	0%	7%	0	-8	-3%
CCOC(=O)c1c(-c2ccccc2Cl)csc1NC(=O)c1cc(S(=O)(=O)N2CCOCC2)ccc1C	?	15µM*	-2	-8	1%
COc1cccc(N2CCN(C(=O)c3ccc(CSc4nc5ccncc5[nH]4)cc3)CC2)c1	53%	?	-2	-8	1%
CCOC(=O)/C(C#N)=C\c1ccc(CC)s1	16%	17%	80*	102*	-3%
COc1ccc(NC(=O)CSc2ccc(-c3ccccn3)nn2)cc1OC	?	?	0	-8	-1%
CCn1c(SCC(=O)Nc2nc(-c3ccccc3)cs2)nc2c1c(=O)n(C)c(=O)n2C	?	26%	-1	-1	2%
O=C(NCCN1CCCC1)c1cc(-c2ccncc2)nc2ccc(S(=O)(=O)N3CCOCC3)cc12	?	12µM*	-3	4	-2%
O=C(Cn1c2[n+](c3ccc(C(F)(F)F)cc31)CCCCC2)Nc1ccc(Br)cc1	10µM*	10µM*	11	30	14%
COc1ccc(C(=O)c2c[nH]c(C(=O)NCC3CCCO3)c2)cc1 (centres undefined)	?	-30%	21*	28	3%
Nn1c(SCC(=O)Nc2ccc(Oc3ccccc3)cc2)nnc1C1CC1	?	8.3µM*	-2	19	-5%
COc1cc(C(=O)Nc2ccc(Nc3ccccc3)cc2)cc(OC)c1OC	13µM*	-6%	4	-3	2%
COc1ccc(CN2CCOCCOCCN(Cc3ccc(OC)cc3)CCOCCOCC2)cc1	?	13µM*	-3	6	2%
CC(C)(C)SCCNC(=O)/C=C/c1ccc([N+](=O)[O-])cc1	?	11%	21*	33*	0%
COc1cc(OC)c2ccc(=O)oc2c1C(CCN1CCCC(C)C1)c1ccc(N(C)C)cc1 (centres undefined)	?	?	-2	-7	3%
Cn1cccc1-c1cc(C(=O)N/N=C/C=C/c2ccccc2)[nH]n1	?	?	-2	-6	4%
O=C(Nc1nc(-c2ccc(S(=O)(=O)N3CCCC3)cc2)cs1)c1ccco1	27%	?	5.2*	22*	6%
CCCc1cc(=O)oc2cc(C)cc(OC(C)C(=O)NCCCN3CCOCC3)c12 (centres undefined)	?	?	15	-4	-2%
OCCCNc1nc(-c2ccc(Cl)cc2)nnc1-c1ccc(Br)cc1	?	-30%	-4	-4	-3%
O=C(NCC(c1ccco1)N1CCN(c2ccccc2F)CC1)C1CCCCC1 (centres undefined)	-23%	12µM*	.	.	.
O=S(=O)(O)c1ccc2c(c1)-c1nc-2nc2[nH]c(nc3nc(nc4[nH]c(n1)c1ccc(S(=O)(=O)O)cc41)-c1ccc(S(=O)(=O)O)cc1-3)c1ccc(S(=O)(=O)O)cc21	.	.	-13	-6	.
O=C(CSc1ncccn1)N1CCc2ccccc2C1	4%	0%	14*	28	-4%
CCn1c(=O)c(=O)[nH]c2cc(C(=O)NC(C)c3ccc(S(N)(=O)=O)cc3)ccc21 (centres undefined)	39%	?	-3	-6	2%
CC(C)c1ccccc1NC(=S)NC1CCCCC1	4.7µM*	?	-2	-3	-1%
CCc1ccc(OCC(=O)N2CCN(c3ccccn3)CC2)c(Br)c1	28%	2%	1	1	-4%
CC(C)Cc1ccc(CN2CCCC(NC(=O)CCN3CCOCC3)C2)cc1 (centres undefined)	?	-17%	3	-3	9%
O=C1NC(=O)N(c2ccc3c(c2)OCO3)C(=O)/C1=C/c1cccs1	19%	17%	1	49*	6%
CC(=O)Nc1cccc(NC(=O)CS(=O)(=O)c2cn(CC(=O)N(C(C)C)C(C)C)c3ccccc23)c1	12µM*	?	13	-11	-1%
CCc1c(O)nc(SCC(=O)Nc2nc3ccccc3s2)n(-c2ccc(C)cc2)c1=O	136%	95%	45*	93*	8%
